Source: PubChem BioAssay
Compounds with a hit are over-represented: about 9.2% of the library has one in this group of screens.
NPC1 prom act: activators of NPC1 promoter; actives 2.4% (n = 320,000); Huh7 NPC1 promoter luciferase reporter, 24 h; Potency, µM (doses to about 9.22 µM), for the others: at the top dose activation, hits mostly activators; AID 485313; further: % of control where 0% means no effect; nearly all actives have a fitted effect of over 60% in size
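Luminescence from an NPC1 promoter-driven luciferase reporter in stably transfected Huh7 cells was measured after 24 h compound treatment at 37 °C, followed by 10 min ambient incubation with luciferase detection reagent.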
ELG1 genotoxic: induces genotoxicity in HEK293T cells with luciferase-tagged ELG1. HEK293T ELG1-luciferase reporter, luminescence, 16 h. Potency, µM (highest dose often 46 µM), without a hit: at the highest dose activity change, positive = activation, actives largely listed as activators. actives 1.3% (n = 330,000); further: % of control where 0% means no effect; nearly all actives have a fitted effect of over 60% in size
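After overnight (16 hr) compound treatment at 37 °C, ELG1-luciferase HEK293T cells were lysed with ONE-Glo; luminescence quantified 30 min later at room temperature.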
ELG1 repair inh: ELG1-dependent DNA repair inhibition; actives 2.3% (n = 330,000); Potency, µM (doses to about 46.1 µM), without a hit: at the highest dose activity change, negative = inhibition, usual class: inhibitors; AID 504467; HEK293T ELG1-luciferase reporter, luminescence, 16 h; DNA damage induced by 5-fluorouridine; further: on the % scale 0 is the no-effect control and ±100 the full control effect; nearly all actives have a fitted effect of over 55% in size
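HEK293T cells expressing luciferase-tagged ELG1 (2,000/well) received 5-Fluorouridine plus compound or DMSO for 16 hr at 37 °C. Luciferase was read by ONE-Glo luminescence after 30 min at room temperature.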
SMN2 splice up: SMN2 splice variant enhancement; HEK293 SMN2-luciferase splicing reporter, luminescence, 30-36 h; Potency, µM (highest dose often 46.1 µM), without a hit: at the top dose activity change, positive = activation, actives largely listed as activators; actives 2.8% (n = 210,000); AID 1458; further: % of control where 0% means no effect; nearly all actives have a fitted effect of over 55% in size
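HEK293 cells carry an SMN2 minigene-luciferase reporter in which exon 7 inclusion puts luciferase in frame. Cells were seeded at 2000 cells/well, attached for 10-12 hours, then exposed to compounds for 30-36 hours at 37C before ONE-Glo luminescence.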
FLuc modulator: firefly luciferase modulation, counter-screen for miR-21 project. P08659. purified FLuc, Km substrates, luminescence inhibition. Potency, µM (top dose mostly 57.5 µM), for the others: at the highest dose activity change, negative = inhibition, usual class: inhibitors. actives 6.9% (n = 360,000). AID 588342;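 further: plate controls were vehicle for no effect and reference inhibitor for full effect; nearly all actives have a fitted effect of over 55% in size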
Target sequence (P08659 whole entry, looked up): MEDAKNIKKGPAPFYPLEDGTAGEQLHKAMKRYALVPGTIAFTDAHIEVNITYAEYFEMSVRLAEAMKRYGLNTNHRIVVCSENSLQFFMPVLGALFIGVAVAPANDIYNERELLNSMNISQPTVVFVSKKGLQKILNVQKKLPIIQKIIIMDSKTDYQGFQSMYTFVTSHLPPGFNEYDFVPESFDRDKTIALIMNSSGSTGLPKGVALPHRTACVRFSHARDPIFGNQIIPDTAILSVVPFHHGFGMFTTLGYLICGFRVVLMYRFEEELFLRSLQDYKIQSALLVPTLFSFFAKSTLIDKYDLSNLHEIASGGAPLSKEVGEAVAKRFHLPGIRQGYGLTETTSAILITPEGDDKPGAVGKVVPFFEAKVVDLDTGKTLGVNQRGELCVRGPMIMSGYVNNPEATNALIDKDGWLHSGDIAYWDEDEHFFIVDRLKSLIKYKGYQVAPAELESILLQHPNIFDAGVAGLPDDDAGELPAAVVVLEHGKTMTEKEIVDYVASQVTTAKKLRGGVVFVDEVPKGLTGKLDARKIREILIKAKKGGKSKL
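Purified P. pyralis luciferase (10nM final) with 10uM D-luciferin and 10uM ATP (Km levels) in 50mM Tris acetate pH 7.5, 10mM Mg acetate, 0.01% Tween-20, 0.05% BSA; qHTS 6-point titration, ~60 µM downward; luminescence read.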
Rab9 prom act: activators of Rab9 promoter. Huh7 Rab9 promoter-luciferase reporter, luminescence, 24 h. Potency, µM (titrated, usually from 9.22 µM), for inactives: at the highest dose activation, negative = inhibition, usual class: activators. actives 2.8% (n = 320,000); further: % of control where 0% means no effect; nearly all actives have a fitted effect of over 60% in size
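Stable Rab9-luc Huh7, 1500 cells/well, 2 h settle; cmpd in DMSO, 24 h, 37 °C/5% CO2; luciferase reagent 10 min RT; luminescence.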
Numbers without * were called inactive; ? = inconclusive; · = no result given; ! = repeats disagree; [ ] = another dose, or the depositor's remark. The call rests on the fitted dose curve; in most records, active means well fitted curve in the direction sought with a large enough effect; inconclusive means small, poorly fitted or top-dose-only effect, or another doubt; inactive means no such curve, though single readings can be large; an effect the other way counts as inactive or inconclusive. Potency means the concentration at half of the fitted maximal effect.

SMILES	NPC1 prom act	ELG1 genotoxic	ELG1 repair inh	SMN2 splice up	FLuc modulator	Rab9 prom act
COc1ccc(C(=O)O)cc1NC(=S)NC(=O)/C=C/c1ccc(C(C)C)cc1	1.7%	0.3%	10.5%	·	10.7µM*	-2.9%
Cc1ccc(NC(=O)CN2C(=O)CCc3ccccc32)cc1C	·	·	·	·	23.9µM*	·
Cc1c(C)c2ccc(OCC(=O)Nc3cccnc3)c(C)c2oc1=O	?	?	?	·	10.7µM*	19.8%
O=C(NCc1ccc(S(=O)(=O)Nc2ccccc2Cl)s1)c1ccccc1	1.0%	-1.7%	-29.0%	·	2.8%	-3.0%
O=C(CCCN1C(=O)/C(=C/c2ccccc2)SC1=S)Nc1ccc(C(=O)O)c(O)c1	-2.8%	1.6%	9.9%	·	12µM*	2.7%
OC1(Cc2ccccc2)CCNCC1	-0.4%	-1.3%	0.8%	·	-1.1%	0.6%
CCc1ccc(S(=O)(=O)Nc2ccc(-c3nc4cccnc4s3)cc2)s1	15.2%	14.6µM*	?	15.8µM*	?	?
COC(=O)c1ccccc1NC(=O)c1ccc(-c2ccc(Br)cc2)o1	10.4%	1.84µM*	?	28.3%	-7.4%	0.794µM*
COc1ccc(Nc2nc(-c3cccs3)cs2)c(OC)c1	?	5.17µM*	?	·	4.78µM*	2.24µM*
O=C(O)c1ccc(N/N=C/c2cn(Cc3ccccc3F)c3ccccc23)cc1	24.2%	?	?	·	21.3µM*	?
CCOc1ccc(-c2nc(CSCC(=O)NCc3ccco3)c(C)o2)cc1	-3.6%	15.0%	7.31µM*	-64.6%	12µM*	-7.4%
COc1ccc(CC(=O)O/N=C(\N)c2ccccn2)cc1	10.1%	?	?	·	12µM*	17.6%
CCCN(CCC)S(=O)(=O)c1cccc(C(=O)Nc2ccc3c(c2)OCO3)c1	-1.1%	-11.4%	?	-9.4%	-10.8%	-3.9%
CC(=O)N1CCN(c2csc3ccc(Br)cc3c2=O)CC1	·	·	·	·	15.1µM*	·
O=C(CSc1nc2ccc([N+](=O)[O-])cc2[nH]1)NC1CCCCCC1	-4.6%	-8.5%	16.4µM*	·	0.6%	2.6%
CCCCN(C)CC(O)Cn1cc(/C=C/C(=O)c2ccc(OCC)cc2)c2ccccc21 (stereo not given)	-1.2%	-0.4%	11.3%	-82.5%	16.9µM*	-4.1%
CCOc1cccc(C=Nc2cc(C)cc(C)c2O)c1O	3.0%	3.0%	-24.1%	14.5%	26.9µM*	9.3%
CCOC(=O)c1cc(S(=O)(=O)Nc2ccc(F)cc2F)cn1C	0.9%	-7.3%	-11.2%	·	1.1%	-0.7%
CCn1nc(-c2ccccc2)c(-c2ccccc2)c(C(=O)Nc2ccccc2C#N)c1=O	·	·	·	-6.0%	-1.5%	·
CC1(OC(=O)C2CCCC2)C(=O)C=C2C=C(c3ccsc3)N(c3ccc(CO)cc3)C=C2C1=O (stereo not given)	·	·	·	-1.0%[9.22 µM]	·	·
O=c1[nH]cnc(O)c1C(c1ccc2c(c1)OCO2)c1c(O)nc[nH]c1=O	-3.0%	-0.7%	1.0%	6.7%	4.9%	0.0%
CCn1c(=N)n(CC(=O)c2ccc(Cl)c(Cl)c2)c2ccccc21	4.47µM*	15.1%	?	·	?	3.98µM*
CCC(C)NC(=O)c1cccc(NC(=O)c2nsc3ccccc23)c1 (stereo not given)	·	·	·	·	6.01µM*	·
O=C(Nc1ccc(S(=O)(=O)Nc2ncccn2)cc1)c1cccc(S(=O)(=O)N2CCOCC2)c1	0.3%	0.1%	-4.8%	·	6.3%	-3.6%
COc1ccc(-c2sc3ccc(N4CCOCC4)cc3c2C#CCCO)cc1	·	-5.6%	?	·	·	·
SMILES	NPC1 prom act	ELG1 genotoxic	ELG1 repair inh	SMN2 splice up	FLuc modulator	Rab9 prom act
CC(/C=C\c1ccccc1)=C/C(=O)O	-1.6%	-3.4%	0.0%	·	2.6%	3.6%
CCOC(=O)c1c(O)[nH]c(=O)c(CC)c1C	·	·	·	-10.2%[9.22 µM]	·	·
O=C(NCCO)c1nc2ccccc2s1	3.2%	9.3%	?	0.0%	?	0.5%
N=C(N)SCc1cc(Cl)cc(Cl)c1O	·	·	·	-11.6%[9.22 µM]	·	·
Cc1ccc(-n2c(N)c(-c3nc4ccccc4n3C)sc2=S)cc1	?	-1.0%	?	-21.1%	-2.5%	27.7%
Fc1c(F)c(F)c(/C=N/NC(=S)Nc2cccnc2)c(F)c1F	-0.2%	-7.8%	?	26.6%	2.8%	-7.5%
O=C(Nc1ccc2ccccc2n1)c1ccc(Cl)cc1	1µM*	?	?	·	2.13µM*	0.631µM*
CCN(CC)C(=O)c1c(NC(=O)c2cccc(C)c2)sc2c1CCC(C)C2 (stereo not given)	·	·	·	-3.8%	16.9µM*	·
COc1ccc(NC(=O)Cc2coc3cc(C)ccc23)cc1S(=O)(=O)N1CCOCC1	13.1%	1.6%	2.3%	-5.3%	15.1µM*	19.7%
CCOC(=O)N1CCC2(CC1)OC(=O)C(C)=C2C(=O)NCc1ccccc1OC	·	·	·	·	4.0%	·
Nc1c(Cl)cc(-c2cn(CCC(=O)O)c(-c3ccncc3)n2)cc1Cl	-2.2%	2.5%	15.5%	·	-3.7%	-0.3%
C#CCSc1nnc(-c2ccc(C)cc2)o1	3.55µM*	23.1µM*	?	12.6µM*	7.57µM*	2.24µM*
Cc1ccccc1OCC(=O)OCC(=O)NCc1cccs1	0.0%	1.3%	-1.3%	-43.2%	4.3%	-1.8%
O=C(Nc1nc2cc3c(cc2s1)OCCO3)c1ccc([N+](=O)[O-])o1	0.891µM*	9.2µM*	?	·	1.2µM*	1µM*
Cc1ccc(C(=O)CNc2ccc(Br)cc2)cc1	20.3%	13.1%	?	4.7%	-19.4%	14.5%
CCc1ccc(NC(=O)CSc2nc3ccccc3nc2N2CCCCC2)cc1	-4.8%	19.5%	?	·	?	13.2%
COc1ccccc1NC(=O)N1CCN(c2ccc3nnc(-c4ccc(F)cc4)n3n2)CC1	-7.2%	-4.1%	?	-3.3%	5.4%	-13.0%
OCC1(Cc2cccc(Cl)c2)CCCN(Cc2cnn(-c3ccccc3)c2)C1 (stereo not given)	0.9%	-6.6%	-2.0%	·	2.4%	-3.6%
COc1ccc(C(=O)/C=C/Nc2cccc(O)c2)cc1	1.8%	1.46µM*	?	?	0.379µM*	?
CCSc1nc2c([nH]c3ccccc32)c(=O)n1-c1ccc(F)cc1	·	·	·	·	-3.8%	·
O=C(CSCc1ccco1)N1CCc2ccccc21	2.82µM*	?	?	·	9.53µM*	3.55µM*
COc1cc2c(cc1NC(=O)C(C)Sc1nc3ccccc3n1C)oc1ccccc12 (stereo not given)	1.9%	-0.1%	4.0%	-26.7%	0.7%	-0.9%
CC(C)(C)c1ccc(C(=O)Nc2cccc(-n3cnnn3)c2)cc1	?	-7.3%	?	·	0.601µM*	?
